From PubChem
Rows were chosen to be rich in hits. Some 4% of all compounds tested hit in one or more screens of this group.
TWEAK Fn14 block = blocks TWEAK-Fn14 interaction in a reporter cell assay; inhibition, % at 10 µM; AID 1159606; TWEAK-stimulated Fn14 reporter cells, luciferase luminescence, 8 h; 2% of 360,000 active; in the data active = inhibition above about 50%
HIF-2a block = blocks HIF-2a reporter activity. 786-0 RCC cells HIF-2a reporter, luciferase luminescence, overnight. inhibition, % at 18.8 µM. 0.72% of 360,000 active;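 active = inhibition of the luminescence signal of 40% or more relative to plate controls, in a single-dose primary screen at 18.75 µM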
Peg3 promoter = inhibitors of Peg3 promoter; HeLa PEG-Prom luciferase reporter, luminescence, overnight; inhibition, % at 20 µM; 1.7% of 360,000 active;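 active = inhibition of at least 50% at 20 µM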
TROY signal inh = TROY signaling inhibition. Q293 LMP1-TROYcd NF-kB luciferase reporter, 4 h. inhibition, % at 10 µM. 0.98% of 360,000 active;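 active = compounds whose plate-normalised and pattern-corrected inhibition of the luciferase reporter signal at the single screening dose is 50% or more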
KKLEB cytotox = CF airway cell cytotoxicity counter-screen; activity change (cytotoxicity), % at 5 µM; 0.36% of 360,000 active; KKLEB CF airway cells viability, ATPlite luminescence, overnight; stronger effect = lower value; cells stimulated with P. aeruginosa culture filtrate;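 active = corrected activity change at or below -50% at 5 µM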
CF NFkB block = cystic fibrosis NF-kB activation inhibition; KKLEB NF-kB-GFP reporter, PAF-induced, GFP fluorescence overnight; inhibition, % at 5 µM; 0.86% of 360,000 active;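 active = at least 50% inhibition at 5 µM, scaled per plate between neutral and stimulator controls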;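 also: PAF is a Pseudomonas aeruginosa culture filtrate used as stimulus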
Numbers stand for hits; . = inactive; / = not tested or not shown; ! = not confirmed by another sample.

SMILES | TWEAK Fn14 block | HIF-2a block | Peg3 promoter | TROY signal inh | KKLEB cytotox | CF NFkB block
O=C1C(=Cc2ccccn2)CCc2ccccc21 | 53.7 | . | . | . | . | 61.4
CC(=O)N1CCc2cc(S(=O)(=O)NC(CC(C)C)C(=O)Nc3ccc4c(c3)OCCO4)ccc21 (configuration not stated) | 57 | . | . | . | . | .
C#CCn1c(=NC(=O)c2cc(-c3cccs3)nc3ccccc23)sc2cc(S(N)(=O)=O)ccc21 | . | . | . | . | -56 | .
COc1cc(/C=C2\SC(=S)N(N3CCOCC3)C2=O)cc(OC)c1OC | . | . | . | . | . | .
CN(C)CC(C)(C)CNS(=O)(=O)c1ccc(Cl)c(Cl)c1 | . | . | . | 52! | . | .
COc1ccccc1/C=C\C(=O)NCC(=O)N/N=C(/C)c1cccc([N+](=O)[O-])c1 | . | . | . | . | . | .
Nc1nc2ccc(Cl)cc2cc1C(=O)NC1CC1 | . | . | / | . | / | /
NC(CO)c1csc(NC(=O)Nc2cccc(Cl)c2)n1 (configuration not stated) | . | . | . | . | . | .
CCc1c(C)nc2cc(-c3cccc(Br)c3)[nH]n2c1=O | . | . | . | . | . | .
Cc1ccc(NC(=O)c2ncn(CCCN3CCN(Cc4cccc5ccccc45)CC3)n2)cc1C | . | . | 97 | . | . | .
O=[N+]([O-])c1cccc(NNS(=O)(=O)c2ccccc2F)c1 | . | . | . | . | . | .
COc1ccc2[nH]c3c(c2c1)CCN1C(=O)C(CC(=O)NC/C=C(\C)CCC=C(C)C)C[C@H](C(=O)N(C(C)C)C(C)C)[C@@]31C (some centres not stated) | . | . | . | . | . | .
Cc1cc(O)cc2c1C1CCC3(C)C(O)CCC3C1C=C2 (configuration not stated) | . | . | . | . | . | .
CCCNC(=O)Cc1c(C)n(C(=O)c2ccc(Cl)cc2)c2ccc(OC)cc12 | . | . | . | . | . | .
COc1ccc(N=Nc2cc(C)c(O)c(CN3CCCCC3)c2)cc1 | . | . | . | . | . | .
COc1ccc(N=C2C(=Nc3ccc(OC)cc3)N(c3ccc(OC)cc3)C(=S)N2C(=O)c2ccc(OC)cc2)cc1 | . | . | . | . | . | .
COCC(C)OC(=O)c1c(N)n(CC(C)C)c2nc3ccccc3nc12 (configuration not stated) | . | . | . | 58 | . | .
CN1/C(=C\C(=O)c2cncc(Br)c2)C(C)(C)c2ccccc21 | 55.7 | . | . | . | . | .
O=Nc1c2cc(-c3ccccc3)[nH]nc-2c2ccccc12 | 80.1 | . | . | 70.7 | . | .
CCCOCCOC(=O)c1[nH]c2c(c1C)C(=O)CC(c1cc(OC)ccc1OC)C2 (configuration not stated) | . | . | . | . | . | 54.0
Cc1ccc(NC(=O)c2ncn(CC(=O)N[C@H](C)c3cccc4ccccc34)n2)cc1C | . | . | . | . | . | .
COc1ccc(Cl)cc1C1=NOC2(CCC2)C(=O)N1Cc1ccc(NC(C)=O)cc1 | . | . | . | . | . | .
O=C(CN1CCCCC1)N=Nc1c(O)[nH]c2ccccc12 | . | . | . | . | . | .
CCN1CCN(c2nc(-c3ccccn3)nc3ccccc23)CC1 | . | . | . | . | . | .
CN1/C(=C\C=O)C(C)(C)c2ccccc21 | . | . | . | . | . | .
SMILES | TWEAK Fn14 block | HIF-2a block | Peg3 promoter | TROY signal inh | KKLEB cytotox | CF NFkB block
O=C(Nc1ccccc1F)N(CCCN1CCOCC1)Cc1cc2cc3c(cc2[nH]c1=O)OCCO3 | . | . | . | 57.9 | . | .
CC(=O)Nc1cccc(-c2cc(C)c3cc4c(cc3n2)OCO4)c1 | . | . | . | . | . | .
O=C(CN1CCN(S(=O)(=O)c2ccc(Cl)cc2)CC1)NC1CC1 | . | . | . | . | . | .
Cc1ccc2sc(-c3ccc(NC(=O)/C=C\C(=O)O)cc3)nc2c1 | 55 | . | . | . | . | .
Nc1ccc(NC(=O)c2ccccc2)c2c1C(=O)c1ccccc1C2=O | . | . | . | . | -53.2 | 61.3
CC(CCc1ccccc1)NC(=O)C(=O)c1c[nH]c2ccccc12 (configuration not stated) | . | . | . | . | . | .
Cc1ccc(Nc2nc(-c3c(C)nc4ccccn34)cs2)cc1 | 95 | . | . | 59 | . | .
Cc1nc(-c2ccc(NC(=O)/C=C\C(=O)O)cc2)cs1 | . | . | . | 61 | . | .
Cc1cc2nc3ccc(=[N+](C)C)cc-3sc2cc1N | . | . | . | . | . | 52
CCN(CC)c1ccc2nc3ccccc3[n+](CC)c2c1 | 64 | . | 57 | . | . | .
Cc1cccnc1C1=NOC(Cc2ccccc2)C(=O)N1Cc1ccc(F)cc1 (configuration not stated) | . | . | . | . | . | .
CCn1nnnc1SCC(=O)N(C)C1CCS(=O)(=O)C1 (configuration not stated) | . | . | . | . | . | .
CC[C@]12c3[nH]c4ccc(Cl)cc4c3CCN1C(=O)[C@@H](CC(=O)NCc1ccc(OC)c(OC)c1)C[C@@H]2C(=O)N1CCN(C(=O)c2ccco2)CC1 | . | . | . | . | . | .
O=CNc1cc(-c2ccc(C(=O)NC3CC3)cc2)cn2c(-c3ccc(F)c(Cl)c3)cnc12 | . | . | . | . | . | .
Cc1ccc(Oc2cc([N+](=O)[O-])cc3c2C(=O)Nc2ccccc2O3)cc1 | 56 | . | . | . | . | .
CCc1nc2ccc(C(=O)NCCCn3ccnc3)cn2c1N(C)Cc1cc2ccccc2s1 | . | . | . | . | . | .
O=C(Nc1ccccc1)c1nnsc1S(=O)c1ccc(Cl)cc1 (configuration not stated) | . | . | 87.7 | . | . | 56.2
CCCCOc1ccc(-c2nc(-c3cccnc3)no2)cc1 | . | . | . | . | . | .
NC(COCc1ccccc1)c1csc(NC(=O)Nc2cccc(Cl)c2)n1 (configuration not stated) | . | . | 95.7 | . | . | .
COCOc1cc(O)c(C(=O)/C=C/c2ccccc2)c(OCOC)c1 | 71 | . | 95 | . | . | .
Cc1nn(Cc2c(Cl)cccc2Cl)c(C)c1NC(=O)c1cn(-c2ccccc2)nc1-c1ccccc1 | 70 | . | 115 | . | . | .
COc1ccc(/C=N/N2C(=O)CSC2=S)cc1 | . | . | . | . | . | .
COc1cc2cnc(-c3ccccc3)c(-c3ccc(C(F)(F)F)cc3)c2cc1OC | . | . | 64 | . | . | .
O=C(Nc1ccccc1)c1nc[nH]c1C(=O)NCCNC(=O)c1[nH]cnc1C(=O)Nc1ccccc1 | . | . | . | . | . | 66
COc1ccc(OC)c(NC(=O)C2(C)CCN2CCOc2ccccc2)c1 (configuration not stated) | . | . | . | . | . | .
Cc1cccnc1Nc1nc(-c2ccccn2)cs1 | 101 | . | . | . | . | .
CN(C)S(=O)(=O)c1ccc(-c2csc(N/N=C/c3ccco3)n2)cc1 | 104 | . | 61 | 71 | . | .
COC(=O)C1=C(C)N(CC2CC2)C(=NCc2cccc(C(F)(F)F)c2)N[C@H]1c1ccccc1 | . | . | . | . | . | .
CC(C(=O)Nc1ncc([N+](=O)[O-])s1)N1C(=O)c2ccccc2S1(=O)=O (configuration not stated) | . | . | . | . | . | .
